This assay concerns the target Lutropin-choriogonadotropic hormone receptor (Homo sapiens) (UniProt P22888). Kind of assay: Counterscreen for Agonists of Thyroid Stimulating Hormone Receptor: HTRF Activity in a Luteinizing Hormone Receptor Cell Line. The settings on record: HEK293-LHR cells, cAMP HTRF ratio, 30 min; series mostly up to 91.7 µM. The source says: NIH Chemical Genomics Center [NCGC] NIH Molecular Libraries Screening Centers Network [MLSCN] MLSCN Grant: 1 X01 MH080680-01 PI Name: Dr. Marvin Gershengorn, NIH NCGC Assay Overview: Confirmation of Thyroid Stimulating Hormone Receptor Agonists TSH is an alpha/beta heterodimeric glycoprotein hormone secreted from the anterior pituitary gland which belongs to the glycoprotein hormone family. The actions of TSH are mediated by a seven-transmembrane receptor, which upon TSH binding couples preferentially to the G-alpha (s) protein (Gs), resulting in activation of adenylate cyclase and increase in cyclic adenosine 3', 5' monophosphate (cAMP). The TSH receptor (THSR) is mainly expressed in thyroid follicular cells and regulates their growth and function. […] In order to confirm specificity of the compounds to the TSHR, a confirmatory assay was conducted on a similar family member, the Luteinizing Hormone (LH) receptor, transfected into a HEK 293 cell line, using an orthogonal detection technology to measure cAMP stimulation: antibody-based Homogeneous Time Resolved Fluorescence (HTRF).
NCGC Assay Protocol Summary: Homogeneous Time Resolved Fluorescence (HTRF) cAMP Assay. […] Plates were measured using the Envision plate reader (PerkinElmer, Boston, MA) with excitation at 330 nm and emissions of 615 nm and 660 nm. […]
(A counterscreen serves to expose hits that act by an unwanted route or on another target.)

Records with an inconclusive call do not appear. Active and inactive are the calls of the source. The call rests on the fitted dose curve; in most records, active means well fitted curve in the direction sought with a large enough effect in the signal ratio; inconclusive means small, poorly fitted or top-dose-only effect, or effect the other way, or a change in a side signal; inactive means no such curve, though single readings can be large or run the other way; the % refers to the signal ratio.

Sequence of Lutropin-choriogonadotropic hormone receptor (Homo sapiens) (P22888 whole entry, looked up): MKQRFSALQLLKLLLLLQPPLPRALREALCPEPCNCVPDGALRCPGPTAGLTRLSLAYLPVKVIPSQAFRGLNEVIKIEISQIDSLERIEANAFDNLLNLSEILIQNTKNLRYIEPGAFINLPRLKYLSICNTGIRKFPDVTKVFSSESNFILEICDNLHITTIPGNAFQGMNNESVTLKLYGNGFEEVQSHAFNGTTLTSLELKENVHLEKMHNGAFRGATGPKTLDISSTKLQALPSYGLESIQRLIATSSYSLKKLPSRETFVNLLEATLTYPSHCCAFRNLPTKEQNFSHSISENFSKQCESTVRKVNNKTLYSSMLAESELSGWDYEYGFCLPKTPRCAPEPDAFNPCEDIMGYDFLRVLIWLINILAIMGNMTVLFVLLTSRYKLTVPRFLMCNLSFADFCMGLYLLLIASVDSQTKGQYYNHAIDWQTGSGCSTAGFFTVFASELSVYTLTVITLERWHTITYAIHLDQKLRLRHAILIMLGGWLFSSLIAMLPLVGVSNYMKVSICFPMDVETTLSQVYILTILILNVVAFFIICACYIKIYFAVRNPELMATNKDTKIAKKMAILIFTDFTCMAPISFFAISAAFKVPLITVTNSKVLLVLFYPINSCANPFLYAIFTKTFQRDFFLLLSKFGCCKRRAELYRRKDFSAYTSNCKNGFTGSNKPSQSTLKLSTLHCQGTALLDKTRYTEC

For the compound `C=CCN1C(=O)C2(C(C(=O)OC)=C(N)Oc3c2c(=O)oc2ccccc32)c2ccccc21` (configuration not stated), the outcome was inactive. As to `CCOC(=O)C1=C(N)Oc2c(c(=O)oc3ccccc23)C12C(=O)N(C)c1ccccc12` (configuration not stated), the outcome was inactive.

The values are drawn from PubChem BioAssay AID1402 (National Center for Advancing Translational Sciences (NCATS), 2008).
